We go through 19 molecules from PubChem BioAssay (NCI).

The structures appear in SMILES notation. The panel holds about 79,000 compounds, 15% with a hit somewhere; the sample as a whole holds those more often. Values without a mark were called inactive. Active and inactive are the calls of the source. Cut-off read from the data, not from the text of the source: active = growth inhibition above about 70%; inactive = the rest.

A short description of assay [1]: NCI Yeast Anticancer Drug Screen. Data for the rad50 strain (AID 155).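 Note: 0% = growth of vehicle-only cultures of the same strain.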 The settings on record: S. cerevisiae rad50 strain growth inhibition; at 50.0 µM; hits give high values. The procedure, abridged:
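Readout: growth inhibition relative to vehicle-treated cultures. Compound exposure was carried out in a genetically defined yeast strain deficient in DNA damage repair.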

Assay [2] in a line: NCI Yeast Anticancer Drug Screen. Data for the mec2-1 strain (AID 157). The settings on record: S. cerevisiae mec2-1 strain, at 50.0 µM, hits give high values. The gist of the method:
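Growth inhibition is read against vehicle-treated controls after compound exposure of the mec2-1 yeast strain, which is defective in DNA damage repair or cell cycle control.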

Assay [3] can be described thus: NCI Yeast Anticancer Drug Screen. Data for the sgs1 mgt1 strain (AID 161).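 Note: 0% = growth of cultures given vehicle only.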 The settings on record: S. cerevisiae sgs1 mgt1 strain, at 50.0 µM, hits give high values. The gist of the method:
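Percent growth inhibition was derived by comparing compound-exposed mutant yeast with vehicle-exposed cultures. The strain carries alterations in DNA damage repair.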

Assay [4] in a line: NCI Yeast Anticancer Drug Screen. Data for the cln2 rad14 strain (AID 165).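 Note: 0% = growth equal to vehicle treated cultures.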 The settings on record: S. cerevisiae cln2 rad14 strain, at 50.0 µM, hits give high values. The procedure, abridged: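 Growth inhibition, relative to vehicle-treated controls, is the read-out. The test organism is a yeast strain with defined genetic alterations, cln2 rad14.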
Assay [5] can be described thus: NCI Yeast Anticancer Drug Screen. Data for the bub3 strain (AID 167). The settings on record: S. cerevisiae bub3 mutant strain, at 50.0 µM, hits give high values. The procedure, abridged:
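Readout: yeast growth inhibition, expressed relative to vehicle-only wells. The test organism is a mutant strain from a panel with lesions in DNA repair or checkpoint genes.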

The nature of assay [6]: NCI Yeast Anticancer Drug Screen. Data for the mlh1 rad18 strain (AID 175). The settings on record: S. cerevisiae mlh1 rad18 strain growth inhibition; at 50.0 µM; hits give high values. The gist of the method:
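Cells of a genetically altered yeast strain, deficient in DNA damage repair, were treated with compound. Their growth was then compared with that of vehicle-treated cultures to give inhibition.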

For the molecule `Cc1ccc2c(c1)SN(CN1C(=O)c3ccccc3C1=O)N2`, the growth inhibition in assay [1] is -37.1%; in assay [2], -43.6%; in assay [3], -7.15%; in assay [4], -19%; in assay [5], -38.7%; in assay [6] it was -28.9%.

As for `CCc1c(CNc2ccc(Cl)c(Cl)c2)ccc2nc(N)nc(N)c12`, the growth inhibition in assay [1] was 90.7% (active); in assay [2] it was 92.2% (active); in assay [3], 91.9% (active); in assay [4] it was 90% (active); in assay [5], 90.5% (active); in assay [6] it was 89.7% (active).

As to `CC(C)(C)C(O)CC(O)(C(F)(F)F)C(F)(F)F` (centres undefined), the growth inhibition in assay [1] is -2.45%; in assay [2], -21.1%; in assay [3], -12.8%; in assay [4], 19.6%; in assay [5], -5.9%; in assay [6], -1.9%.

With `ON(C(=S)Nc1ccccc1)c1ccccc1`, the growth inhibition is 20.9% in assay [1]; 12.8% in assay [2]; 21.1% in assay [3]; -13.7% in assay [4]; 8.3% in assay [5]; 15.9% in assay [6].

For the molecule `CC(=O)CC(=O)NC(C)(C)CC(C)(C)C`, the growth inhibition in assay [1] is -16.4%; in assay [2], -41.9%; in assay [3], -31.8%; in assay [4], 10.8%; in assay [5], -34.8%; in assay [6], -9.55%.

In the case of `COC(=O)c1c(C)cc(C)c(C(C)=O)c1O`, the growth inhibition is -16.9% in assay [1]; -14.8% in assay [2]; 0% in assay [3]; -18.7% in assay [4]; 0.75% in assay [5]; -16.1% in assay [6].

Consider `CCCC(C)C1(CCC)C(=O)N=C(N)N=C1N` (centres undefined), for which the growth inhibition in assay [1] was 3.8%; in assay [2], 7.75%; in assay [3], -3.9%; in assay [4], 12.4%; in assay [5] it was -2.8%; in assay [6], -10.5%.

Consider `N#CC1(c2ccccc2)OC1(C#N)c1ccccc1` (centres undefined), for which the growth inhibition in assay [1] was 3.1%; in assay [2], -14.6%; in assay [3], -4.8%; in assay [4], -22.2%; in assay [5], -11.2%; in assay [6] it was -7.6%.

With `CC1=NN(c2ccccc2)C(=O)/C1=C\c1ccccc1`, the growth inhibition was 15.6% in assay [1]; 16.9% in assay [2]; 24.7% in assay [3]; 10.1% in assay [4]; 33.5% in assay [5]; 21.6% in assay [6].

Consider `O=C(Nc1ccc(Cl)cc1)Nc1nnc(-c2ccc(F)cc2)o1`, for which the growth inhibition in assay [1] was 5.5%; in assay [2] it was 9.25%; in assay [3], 7.75%; in assay [4], -70.3%; in assay [5], -25%; in assay [6], 17.4%.

As for `COC1OC(COS(C)(=O)=O)C(OS(C)(=O)=O)C(OC(=O)c2ccccc2)C1OS(C)(=O)=O` (centres undefined), the growth inhibition in assay [1] was -6.25%; in assay [2], 8%; in assay [3], -9.6%; in assay [4], 1.15%; in assay [5] it was -0.85%; in assay [6], 20.6%.

For `S=C(Sc1nc2ccccc2[nH]1)Sc1nc2ccccc2[nH]1`, the growth inhibition in assay [1] was 16.9%; in assay [2] it was -4.05%; in assay [3], 10.2%; in assay [4], -34.9%; in assay [5], 8.95%; in assay [6], 24.6%.

With `O=C(O)c1ccc(Nc2nc3ccccc3nc2-c2cccs2)cc1`, the growth inhibition in assay [1] was 2.9%; in assay [2], 18.6%; in assay [3], 5.95%; in assay [4], 20.7%; in assay [5], 12.2%; in assay [6], -9.7%.

For `N#CC1=C(c2ccccc2)NNC(c2ccc(Cl)cc2)CC1=O` (centres undefined), the growth inhibition is -18.1% in assay [1]; -1.45% in assay [2]; 2.4% in assay [3]; 6.8% in assay [4]; -22.6% in assay [5]; 36.5% in assay [6].

On to `C=C(Cl)C(Br)(CCl)CCC(Cl)C(C)C` (centres undefined) (tested in a mixture with another compound), for which the growth inhibition in assay [1] is 85% (active); in assay [2], 86.3% (active); in assay [3], 91% (active); in assay [4], 91.5% (active); in assay [5] it was 90.7% (active); in assay [6], 73.8% (active).

For `O=C(CC1=NC2NN(c3ccccc3)C(=O)C2=C1CC(=O)C(c1ccccc1)c1ccccc1)C(c1ccccc1)c1ccccc1` (centres undefined), the growth inhibition in assay [1] is 51.9%; in assay [2] it was 17.9%; in assay [3] it was 27.8%; in assay [4] it was 32%; in assay [5], 10.8%; in assay [6], 48.5%.

Regarding `CC(C)c1cccc(C(C)C)c1NC(=O)C(=O)C(C(=O)c1ccccc1-c1ccccc1)C1OC(=O)c2ccccc21` (centres undefined), the growth inhibition in assay [1] was 8.2%; in assay [2], 3.8%; in assay [3], 19.6%; in assay [4] it was -49.2%; in assay [5] it was -3.05%; in assay [6], 8%.

As to `Cc1oc(C)c2c(N=Nc3ccc([N+](=O)[O-])cc3[N+](=O)[O-])c3ccccc3c(O)c12`, the growth inhibition in assay [1] is 25%; in assay [2] it was 25.1%; in assay [3], 11.4%; in assay [4] it was -27.6%; in assay [5] it was 37.5%; in assay [6], 49.6%.

As to `CCOC(=O)Nc1cc(C(F)(F)F)ccc1F`, the growth inhibition in assay [1] was -14.8%; in assay [2], -16.2%; in assay [3] it was -14%; in assay [4], -43.9%; in assay [5] it was 3.95%; in assay [6], -7.1%.
